Shown are actives, neighbours in structure and some others; about 1.2% of the full set was active somewhere.
GSH bead fluor: compound fluorescence on glutathione beads, profiling panel, artefact control, biophysical, 488/530 nm, flow cytometry | AID 1776, 2009 | fluorescence (KMESF) at 10 µM | 190,000 compounds, 0.25% hits | GSH beads flow cytometry, compound fluorescence 488/530 nm; active compounds read high; in the data active = fluorescence above about 89;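 note: glutathione beads carrying GST-tagged Bcl family fusion proteins plus one bare bead set; values are compound well signal with DMSO vehicle wells as background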
RGS4-Gao reg: modulators of RGS4 binding to Galphao, primary screen, biochemical, multiplexed bead flow cytometry; Guanine nucleotide-binding protein G(o) subunit alpha (Homo sapiens), P09471; actives lie on both sides; binding response (% of control), % at 10 µM; 220,000 compounds, 0.33% hits; AID 1415, 2008; in the data active = binding response below about 49% or above about 150%; inactive = in between;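 note: fluorescent Galphao activated with aluminum fluoride binding bead-coupled RGS4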
Target sequence (P09471 whole entry, looked up): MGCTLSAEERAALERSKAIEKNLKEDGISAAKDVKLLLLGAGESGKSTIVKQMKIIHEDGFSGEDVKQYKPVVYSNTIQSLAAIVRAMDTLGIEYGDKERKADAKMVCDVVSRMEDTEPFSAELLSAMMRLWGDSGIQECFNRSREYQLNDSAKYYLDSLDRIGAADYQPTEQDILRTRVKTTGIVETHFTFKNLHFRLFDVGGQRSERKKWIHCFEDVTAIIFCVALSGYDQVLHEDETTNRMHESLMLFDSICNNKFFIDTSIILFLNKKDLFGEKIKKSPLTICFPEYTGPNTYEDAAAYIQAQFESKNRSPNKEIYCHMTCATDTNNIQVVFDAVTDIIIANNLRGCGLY
RGS7-Gao: RGS7-Galphao binding modulators, primary screen, biochemical, multiplexed bead flow cytometry; AID 1439, 2008; Guanine nucleotide-binding protein G(o) subunit alpha (Homo sapiens), P09471; 220,000 compounds, 0.35% hits; actives lie on both sides; binding response (% of control), % at 10 µM; in the data active = binding response below about 49% or above about 150%; inconclusive = no clear call, values can overlap the other calls; inactive = in between;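 note: fluorescent Galphao held in activated GDP-AlF4 state binding bead-coupled RGS7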
Avidin bead fluor: green autofluorescence of compounds with avidin beads – biophysical, 488/530 nm, flow cytometry, artefact control, profiling panel. compound fluorescence 488/530 nm; active compounds read high. fluorescence (KMESF) at 10 µM. 220,000 compounds, 0.38% hits. AID 1775, 2009; in the data active = fluorescence above about 47
RGS8-Gao: RGS8-Galphao binding modulators, primary screen, biochemical, multiplexed bead flow cytometry | Guanine nucleotide-binding protein G(o) subunit alpha (Homo sapiens), P09471 | actives lie on both sides | response (percent of control binding), % at 10 µM | 220,000 compounds, 0.34% hits | AID 1423, 2008; in the data active = response below about 60% or above about 140%; inactive = in between;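 note: Galphao activated as the GDP aluminium fluoride complex binding bead-coupled RGS8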
RGS16-Gao: modulators of RGS16 binding to Galphao, primary screen, biochemical, human proteins, multiplexed bead flow cytometry. 220,000 compounds, 0.38% hits. bead-based flow cytometry RGS16-Galphao binding, fluorescence; actives lie on both sides. AID 1441, 2008. binding response (% of control), % at 10 µM. Regulator of G-protein signaling 16 (Homo sapiens) + Guanine nucleotide-binding protein …;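 note: Galphao activated by GDP with aluminum fluoride before binding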
Target sequence (O15492 whole entry, looked up): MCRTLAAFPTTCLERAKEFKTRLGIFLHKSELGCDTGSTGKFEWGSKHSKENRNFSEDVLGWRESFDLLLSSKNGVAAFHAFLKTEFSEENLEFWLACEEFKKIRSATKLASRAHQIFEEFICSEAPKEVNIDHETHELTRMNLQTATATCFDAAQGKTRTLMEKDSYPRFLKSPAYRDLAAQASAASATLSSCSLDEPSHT
Target sequence (P09471 whole entry, looked up): as the sequence (P09471 whole entry, looked up) above
RGS-Gao: modulators of RGS–Galpha-o binding, primary screen, biochemical, multiplexed beads, flow cytometry, RGS4/7/8/16/19; 1,600 compounds, 99% hits; shares compounds with RGS16-Gao; multiplexed bead flow cytometry; RGS4–Galpha-o binding response, % at 10 µM;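 note: fluorescently labeled Galpha-o bound to GDP with aluminium fluoride binding biotinylated RGS beads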
Avidin counter: disruption of biotin probe capture by avidin, counter-screen for RGS protein interaction modulators, biochemical, flow cytometry, bead-based; 1,700 tested, under 10 active; shares compounds with RGS16-Gao; streptavidin beads, fluorescein-biotin binding; inhibition, % at 10 µM;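 active = inhibition above 50%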;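 note: median green fluorescence of gated singlet beads compared with DMSO control wells; 0% = DMSO wells and 100% = complete loss of bead fluorescence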
RGS8-Gao confirm: RGS8-Galphao binding modulators, confirmation, biochemical, multiplexed bead flow cytometry, single concentration; binding response (% of control), % at 10 µM; bead-based flow cytometry RGS8-Galphao binding, fluorescence; actives lie on both sides; 1,700 compounds, 3% hits; shares compounds with RGS16-Gao; in the data active = binding response below about 72% or above about 130%; inactive = in between;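 note: Galphao activated as GDP AlF4 complex before binding bead RGS8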
RGS7-Gao single: RGS7-Galphao binding modulators, confirmation, biochemical, multiplexed bead flow cytometry, single concentration. shares compounds with RGS16-Gao. bead-based flow cytometry RGS7-Galphao binding; actives lie on both sides. response (percent of control binding), % at 10 µM. 1,700 compounds, 7.8% hits. AID 1837, 2009; in the data active = response below about 75% or above about 130%; inactive = in between;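 note: fluorescent Galphao activated with GDP and aluminum fluoride binding bead-coupled RGS7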
RGS16-Gao single: modulators of RGS16-Galphao protein binding, confirmation, biochemical, single concentration, multiplexed bead flow cytometry. shares compounds with RGS16-Gao. bead-based flow cytometry; actives lie on both sides. response (% of control binding), % at 10 µM. 1,700 compounds, 4% hits; in the data active = response below about 74% or above about 130%; inactive = in between;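 note: Galphao activated as the GDP aluminium fluoride complex binding bead-coupled RGS16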
RGS4-Gao confirm: modulators of RGS4-Galphao protein binding, confirmation, biochemical, single concentration, multiplexed bead flow cytometry; shares compounds with RGS16-Gao; actives lie on both sides; binding response (% of control), % at 10 µM; 1,700 compounds, 4% hits; AID 1840, 2009; in the data active = binding response below about 74% or above about 130%; inactive = in between
RGS19-Gao single: regulators of RGS19-Galphao binding, confirmation, biochemical, single point, multiplexed bead flow cytometry | shares compounds with RGS16-Gao | bead-based flow cytometry RGS19-Galphao binding; actives lie on both sides | response (percent of control binding), % at 10 µM | 1,700 compounds, 5% hits | AID 1841, 2009; in the data active = response below about 50% or above about 160%; inactive = in between;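 note: 100% = no compound control and 0% = blank background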
* = called active by the depositor; ? = inconclusive; / = no result shown; + = active, no number; [ ] = remark or other dose. Unless noted, the rule behind the calls is not given here.

SMILES	GSH bead fluor	RGS4-Gao reg	RGS7-Gao	Avidin bead fluor	RGS8-Gao	RGS16-Gao	RGS-Gao	Avidin counter	RGS8-Gao confirm	RGS7-Gao single	RGS16-Gao single	RGS4-Gao confirm	RGS19-Gao single
O=C(CS(=O)(=O)c1ccccc1)Nc1ccc(S(=O)(=O)Nc2ncccn2)cc1	9	35*	35*	13	32*	26	/	0	97	91	96	94	90
COc1cc(NC(=O)c2ccc(COc3ccccc3Br)o2)cc(OC)c1OC	30	149	126	77*	112	208*[activator]	149*	2	96	91	94	95	82
CNc1ncnc2sc(-c3ccccc3)cc12	11	24*	11*	0	16*	13*	/	2	104	103	104	102	98
COCC(=O)N/N=C(\C)CC(=O)NCc1ccco1	20	107	103	6	104	110	/	/	/	/	/	/	/
COc1cc(C2CC(=O)Nc3n[nH]c(-c4ccccc4)c32)cc(OC)c1OC (configuration not stated)	/	93	?	8	94	87	/	/	/	/	/	/	/
O=C(NCC1OCCc2ccccc21)c1ccc(NC(=O)c2ccc(Cl)cc2Cl)cc1 (configuration not stated)	17	315*[activator]	329*[activator]	190*	143*[activator]	445*[activator]	/	4	98	95	90	94	73
O=C(NCc1ccccc1)c1ccc(S(=O)(=O)N2CCCc3ccccc32)cc1	14	99	98	38	100	99	/	/	/	/	/	/	/
Nc1n[nH]c(N)c1N=Nc1ccc(Cl)cc1Cl	10	53	46*	0	72	82	53*	-1	99	98	99	100	88
Cc1ccsc1C1CC(=O)OC2=C1C(=O)CC(C)(C)C2 (configuration not stated)	13	101	105	14	103	105	/	/	/	/	/	/	/
O=C(NNC(=O)C1CC2CCC1C2)c1sc2ccccc2c1Cl (configuration not stated)	17	109	166*[activator]	94*	101	103	109*	-2	101	102	104	103	106
COc1ccc(-n2nc(C(=O)NCC(=O)Nc3ccccn3)c3ccccc3c2=O)cc1Cl	19	167*[activator]	110	40	106	161	/	2	102	98	100	96	102
COc1ccc(N=C(C)C2=C(O)c3ccccc3C2=O)cc1	9	102	104	12	100	94	/	/	/	/	/	/	/
C/C(CC(=O)Nc1ccccn1)=N\NC(=O)c1ccc2ccccc2c1	5	107	105	14	122	211*[activator]	107*	1	95	89	92	91	96
Cc1cccc(C(=O)N2CCN(c3ccc(N4CCOCC4)nn3)CC2)c1	/	29*	?	2	37*	22*	/	-1	111	118	112	115	107
COc1ccc(OC)c(/C(O)=C/C(=O)C(=O)Nc2cc(C)ccc2OC)c1	29	49*	68	-1	82	710	/	0	89	75*	87	84	127
CCOc1ccc(N(CC(=O)NN=C2CCCC2)S(C)(=O)=O)cc1	10	103	103	10	105	100	/	/	/	/	/	/	/
C=CCSc1nnc2c(n1)OC(c1ccccn1)N(C(C)=O)c1ccccc1-2 (configuration not stated)	33	122	168*[activator]	215*	99	114	122*	2	103	104	104	103	102
CC(=O)C1=C(O)C(=O)N(Cc2ccccc2)C1c1cccs1 (configuration not stated)	68	119	202*[activator]	171*	101	106	119*	-1	99	94	99	99	100
COc1ccc(CNC(=O)c2ccc3c(c2)NC(=O)C(C)S3)cc1 (configuration not stated)	/	99	?	3	94	98	/	/	/	/	/	/	/
Cc1ccc(/C=N/N=C2/NC(=O)CS2)o1	11	100	97	11	102	102	/	/	/	/	/	/	/
O=C(Nc1ccc2c(c1)OCO2)C1CCN(C(=O)c2ccc(Cl)cc2)CC1	25	102	101	12	100	105	/	/	/	/	/	/	/
COCC(C)NCc1ccc(OC)c(Br)c1 (configuration not stated)	19	106	107	9	104	108	/	/	/	/	/	/	/
COc1ccc(CNC(=O)CN(CC2CCCO2)C(=O)CNS(=O)(=O)c2ccccc2)cc1 (configuration not stated)	4	129	209*[activator]	171*	86	122	129*	2	102	100	100	101	86
NS(=O)(=O)c1ccc(NC(=O)Nc2ccc(C(F)(F)F)cc2)cc1	/	101	?	2	101	104	/	/	/	/	/	/	/

Bioassay records from PubChem.
